# GLD-1 TGE inh: GLD-1-TGE RNA interaction inhibition (C. elegans). purified GLD-1 + fluorescein TGE RNA, fluorescence polarization. Q17339. inhibition, % at 5.96 µM. 0.44% of 320,000 active;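 active means percent inhibition above a per-plate cutoff, the plate mean of test compounds plus 3 SD, cut at about 30% in these data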
# Mcl1 Bid PPI: Mcl-1/Bid interaction inhibition; inhibition, % at 21.7 µM; 0.97% of 220,000 active; TR-FRET Mcl-1/Bid-Dy647 peptide binding, 1536-well;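 active means compounds that cut the binding signal by more than half at the single screening dose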;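 further: His-tagged Mcl-1 with europium anti-His antibody binding Bid BH3 peptide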
# BCLXL inh: inhibitors of human Bcl-xL; inhibition, % at 10.9 µM; 0.7% of 320,000 active; Q07817; AID 2129; GST-Bcl-xL / FITC-Bim BH3 peptide fluorescence polarization;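 active means inhibition above the mean of all tested compounds plus 3 SD, cutoff set per campaign, cut at about 30% in these data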;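 further: inhibitors lower millipolarization by displacing the labeled peptide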
# Target sequence (Q07817 whole entry, looked up): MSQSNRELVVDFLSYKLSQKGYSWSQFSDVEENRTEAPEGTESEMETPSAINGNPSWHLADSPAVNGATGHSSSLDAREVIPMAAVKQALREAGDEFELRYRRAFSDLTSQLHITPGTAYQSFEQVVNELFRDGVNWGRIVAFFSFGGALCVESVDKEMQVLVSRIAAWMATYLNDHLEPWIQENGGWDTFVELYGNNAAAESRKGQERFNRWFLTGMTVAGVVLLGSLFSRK
# Mcl-1 Bim block: disrupts Bim peptide binding to human Mcl-1; 0.1% of 190,000 active; inhibition, % at 10 µM; AID 1009; Q07820; Bead-based flow cytometry, Bim peptide-Mcl-1 binding; in the data active means inhibition above about 40%
# MCL1 BIM primary: MCL1-BIM-BH3 interaction inhibition (human); GST-MCL1 / FITC-Bim-BH3 fluorescence polarization; inhibition, % at 10.9 µM; AID 2057; 0.68% of 320,000 active; Q07820;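 active means inhibition above the mean inhibition of all tested compounds plus 3 SD, set per campaign, cut at about 40% in these data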;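 further: higher means more loss of mP so more displacement of Bim peptide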
# Mcl1-Noxa inh: disrupts binding of human Mcl-1 to Noxa peptide; Q07820; TR-FRET Mcl-1/Noxa peptide binding, 2 h; inhibition, % at 21.7 µM; 1.5% of 220,000 active; AID 1022;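 active means compounds that cut the protein-peptide binding signal by more than 50% relative to plate controls in a single-dose test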;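 further: His-tagged Mcl-1 with rhodamine Noxa BH3 peptide and terbium anti-His antibody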
# BCLXL inh confirm: counter-screen for MCL1 inhibitors: confirmation of human Bcl-xL inhibitors; shares compounds with MCL1 BIM primary; GST-Bcl-xL / FITC-Bim BH3 peptide FP binding; inhibition, % at 10.9 µM; 54% of 1,700 active; AID 2166;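 active means inhibition above a cutoff equal to the mean inhibition of all tested compounds plus 3 SD, cut at about 30% in these data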
# MCL1 inh confirm: MCL1-BIM-BH3 interaction inhibition, confirmation; AID 2168; shares compounds with MCL1 BIM primary; inhibition, % at 10.9 µM; 61% of 1,700 active; GST-MCL1 / FITC-Bim-BH3 fluorescence polarization;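 active means inhibition above the average of all tested compounds plus 3 SD, cut at about 40% in these data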
# A number is an active result; i = inactive; nt = no result shown; + = active, no number. The list is not random: actives were taken first. Their share in the collection is about 2.3%.
SMILES,GLD-1 TGE inh,Mcl1 Bid PPI,BCLXL inh,Mcl-1 Bim block,MCL1 BIM primary,Mcl1-Noxa inh,BCLXL inh confirm,MCL1 inh confirm
O=C(CNC(=O)/C=C/c1ccco1)N=Nc1c(O)[nH]c2ccccc12,i,nt,i,nt,42,nt,i,57
COC(=O)c1cc(Br)ccc1NC(=O)Nc1ccc(C)cc1,i,nt,i,nt,i,nt,nt,nt
Cc1cccc(/C=C2\Oc3cc(OS(C)(=O)=O)ccc3C2=O)c1,i,i,i,i,i,i,nt,nt
O=C(O)c1c2c(nc3ccccc13)/C(=C/c1ccc(O)cc1)CC2,i,i,35.7,i,53.8,55.1,33.9,53.9
Cc1ccc(CCC(=O)NCc2ccccc2)o1,i,nt,i,nt,i,nt,nt,nt
Cc1ccc(-c2cc(-c3ccc(F)cc3)nc(N)c2C#N)o1,i,i,i,i,i,i,nt,nt
CC1CN(C(=O)N2c3ccccc3Sc3ccccc32)CC(C)O1 (centres undefined),i,i,i,i,i,i,nt,nt
CCOC(=O)C1CCN(C(=O)c2ccc(Cl)c(S(=O)(=O)N3CCOCC3)c2)CC1,i,i,i,i,i,i,nt,nt
O=C1c2cccc(O)c2C(=O)c2c(O)cc(CO)cc21,81,nt,93,nt,100,nt,81,100
COc1cccc(C(=O)Nc2ccc3c(c2)C(=O)c2ccccc2C3=O)c1,i,74,i,i,77,75,i,i
Cc1cccc(/N=C/c2c(O)[nH]c3ccccc23)n1,i,i,i,i,i,i,nt,nt
Cc1c(N)cc(N)cc1C(=O)O,128,i,145,nt,166,i,67,44
CCN(CC)C(=O)CSc1ncnc2c(-c3cccs3)nsc12,i,i,35.0,i,63.9,i,i,i
CC1(C)CC(NS(=O)(=O)c2ccc(S(N)(=O)=O)cc2)CC(C)(C)N1,88.8,nt,96.8,nt,117.7,nt,i,i
COC(=O)CCCC1=CC2=CC(=O)C(C)(OC(=O)c3ccco3)C(=O)C2=CO1 (centres undefined),73,nt,67,nt,88,nt,75,110
CCS(=O)(=O)NCc1ccc2[nH]c3c(c2c1)CCCC3,39.8,i,58.8,i,72.6,i,48.5,69.6
COc1ccccc1N=C1SCC(=O)N1Cc1ccco1,i,i,i,nt,i,i,nt,nt
O=C(NCc1nnc(SCC(=O)N2CCCC2)o1)c1c(F)cccc1Cl,i,i,i,i,i,i,nt,nt
c1cc(-c2nnc3n2CCCCC3)ccn1,i,i,i,i,84,i,i,i
CN1CCN(C(c2ccc(Br)cc2)c2cc(Cl)c3cccnc3c2O)CC1 (centres undefined),i,nt,i,nt,40,nt,47,106
Cc1ccc(-c2[nH]c(=O)n3ccncc23)s1,i,i,58.5,i,56.5,i,66.0,91.0
CCc1nnc(NC(=O)c2ccc(Cl)nc2)s1,i,i,i,i,i,i,nt,nt
O=C1/C(=C/c2ccccc2)Nc2ccccc21,i,i,64,i,57,i,56,82
Cc1nn(C)cc1C1C2=C(CC(C)(C)CC2=O)N(c2ccccc2)C2=C1C(=O)CC(C)(C)C2,i,i,i,i,i,i,nt,nt
Cc1cc(C)c[n+](-c2nc3ccccc3nc2[N-]S(=O)(=O)c2ccc(Br)s2)c1,i,i,62,i,47,i,63,92
COC(=O)CCCC1=CC2=C(c3ccccc3)C(=O)C(C)(OC(=O)C3CCCC3)C(=O)C2=CN1CCN1CCOCC1 (centres undefined),90,i,120,nt,154,i,68,86
Cc1c(NCc2nc3ccccc3[nH]2)c(=O)n(-c2ccccc2)n1C,i,i,i,i,54.6,i,41.2,55.0
O=[N+]([O-])c1ccc(/C=C/C2=NN(c3ccccc3)C(c3ccco3)C2)cc1 (centres undefined),i,i,67.1,nt,66.9,i,93.0,109.3
O=C(NCN1CCN(c2ccccc2)CC1)c1cnccn1,i,nt,i,nt,140,nt,i,i

# Screens: PubChem BioAssay, several laboratories
